Measurements as given in PubChem BioAssay (NCATS).
Results filed as inconclusive are left out. Activity calls are given as the source filed them. Calls follow the shape of the dose curve; as a rule, active = well fitted curve in the direction sought with a large enough effect; inconclusive = small, poorly fitted or top-dose-only effect, or another doubt; inactive = no such curve, though single readings can be large; an effect the other way counts as inactive or inconclusive.

Assays:
[1] = qHTS for Inflammasome Signaling Inhibitors: IL-1-beta AlphaLISA screen against the NCATS CANVASS Library (AID 1347379); conditions: THP-1 LPS/ATP, IL-1B AlphaLISA secretion, 16 h; at 57.5 µM (top of the series);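 also: human THP-1 cells primed with LPS then triggered with ATP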
Procedure, shortened: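 Human THP-1 cells were pretreated 1 hr at 37 °C with compounds (up to 57.5 uM final), then stimulated with LPS (250 ng/mL final) and ATP (1.25 mM final). Secreted IL-1B was read by AlphaLISA after 16 hr.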

[2] = qHTS for Antimalaria activity screened against the NCATS CANVASS Library (AID 1347380);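 also: Plasmodium falciparum strain Dd2 asexual parasites grown in red blood cells; nearly all actives have a fitted effect of over 40% in size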
From the text: (§1) Natural products and their derivatives continue to be wellsprings of nascent therapeutic potential. However, many laboratories have limited resources for biological evaluation, leaving their previously isolated or synthesized compounds largely or completely untested. To address this issue, the Canvass library of natural products was assembled (https://tripod.nih.gov/canvass), in collaboration with academic and industry researchers, for quantitative high-throughput screening (qHTS) across a diverse set of cell-based and biochemical assays. […] The library was formatted into 1536-well plates and evaluated in 50 qHTS (in an 11-pnt concentration series) bioassays with broad scope of disease-relevant mechanisms. The resulting data set from 50 different assays was then systematically analyzed to identify overall trends and specific natural products with interesting biological activities. […] The proliferation assay assesses the ability of compounds to inhibit the proliferation and/or have cytotoxic effects (72 hr) against the asexual erythrocytic growth of Plasmodium falciparum Dd2, as determined by a SYBRGreen fluorescence assay. […]
Malaria-screen protocol: Assay adopted from Plouffe et al. 2008 PNAS 105: 9059; PMID: 18579783. […] The fluorescence signal was read using the EnVision (PerkinElmer) plate reader (bottom read) using a 485/14 nm excitation and 535/25 nm emission filters.

[3] = Inflammasome Signaling qHTS Counterscreen: IL-1-beta AlphaLISA counterscreen against the NCATS CANVASS Library (AID 1347381);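 also: cell-free check with purified IL-1β in medium and no THP-1 cells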
Procedure, shortened: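 To flag interference with the AlphaLISA read-out, a known amount of purified IL-1-beta (4 pg) replaced cell supernatant. Detection used anti-IL-1-beta acceptor beads, biotinylated antibody and streptavidin donor beads at room temperature.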

[4] = Cytotoxicity qHTS for assessment of Hepg2 cells membrane integrity screened against the NCATS CANVASS Library (AID 1347387)
Procedure, shortened: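 Fluorescence proportional to lysed-cell number, from LDH leaking out of HepG2 cells exposed 5 hr at 37C to 0.59 nM - 46 uM compound (11-point qHTS), is measured after 10 min with CytoTox-ONE.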

[5] = qHTS for Activators of p53 Stress Response Pathway screened against the NCATS CANVASS Library (AID 1347388)
From the text: as §1, with “activation of” for “proliferation assay assesses”, “report gene under culture conditions can be detected” for “ability of compounds to inhibit the proliferation and/or have cytotoxic effects (72 hr) against the asexual erythrocytic growth of Plasmodium falciparum Dd2, as determined”, “by” for “by a SYBRGreen”, “intensity.” for “assay.”
p53-screen protocol: 1. […] The fluorescence readout was obtained using the EnVision microplate reader (PerkinElmer) equipped with a 405 nm excitation and 460 nm and 530 nm emission filters. The ratio of 460 nm / 530 nm readout was calculated and used for data analysis. […]

[6] = qHTS assay for small molecule disruptors of mitochondrial membrane potential screened against the NCATS CANVASS Library (AID 1347389); also: nearly all actives have a fitted effect of over 60% in size
Procedure, shortened: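 Compounds tested in 11-point qHTS series on HepG2 cells for 1 hr; membrane-potential dye added for 30 min at 37C. Lower red-to-green ratio indicates loss of potential.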

[7] = Secretion counterscreen for inhibitors of the SERCaMP assay screened against the NCATS CANVASS Library (AID 1347390);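 also: light from luciferase secreted into medium read as a measure of general secretion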
Procedure, shortened: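 SH-SY5Y cells expressing constitutively secreted GLuc, 1000 cells/well, attached 4 h at 37C, then exposed to compounds (0.001 - 77 uM, 11-pnt series) for 20 h. Coelenterazine added; luminescence read to flag secretory-pathway interferers.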

[8] = qHTS for activators of Nrf2/ARE signaling pathway screened against the NCATS CANVASS Library (AID 1347391); also: nearly all actives have a fitted effect of over 60% in size
Procedure, shortened: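 Cells carrying an ARE-driven beta-lactamase reporter (HepG2 background) are dosed for 16 h, then stained with CCF4. Cell viability in the same wells is measured by CellTiter-Glo luminescence.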

[9] = qHTS for activators of dead-cell proteases activity screened against the NCATS CANVASS Library (AID 1347392);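 also: luminescence from protease leaking out of membrane-damaged cells cleaving impermeant substrate; rising signal means more cytotoxicity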
Procedure, shortened: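 HepG2 cells (2000/well) attached 18 h at 37C, then exposed 5 h to compounds (11-point qHTS). Dead-cell protease activity read as luminescence from cell-impermeant AAF-aminoluciferin substrate after 15 min at room temperature.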

[10] = qHTS for inhibitors of ER calcium dysfunction: SERCaMP assay screened against the NCATS CANVASS Library (AID 1347393);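 also: lower secreted reporter signal means inhibitor of ER calcium depletion; nearly all actives have a fitted effect of over 40% in size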
From the text: Natural products and their derivatives continue to be wellsprings of nascent therapeutic potential. However, many laboratories have limited resources for biological evaluation, leaving their previously isolated or synthesized compounds largely or completely untested. To address this issue, the Canvass library of natural products was assembled (https://tripod.nih.gov/canvass), in collaboration with academic and industry researchers, for quantitative high-throughput screening (qHTS) across a diverse set of cell-based and biochemical assays. The pure (>85% purity by liquid chromatography/mass spectrometry [LC/MS]) Canvass library of 346 natural products were submitted by 45 academic laboratories and companies around the world. We collected pure natural products to circumvent deconvolution and structure elucidation due to time and resource limitations. The library was formatted into 1536-well plates and evaluated in 50 qHTS (in an 11-pnt concentration series) bioassays with broad scope of disease-relevant mechanisms. The resulting data set from 50 different assays was then systematically analyzed to identify overall trends and specific natural products with interesting biological activities. […]
SERCaMP assay protocol: 1. […] Luminescence signal was obtained via the ViewLux plate reader (Perkin Elmer) using the clear emission filter and 1x binning, 5 seconds exposure settings.

Measured: outcome

COc1ccc2[nH]cc(CCNC(C)=O)c2c1
inactive: all assays above
